# Pol eta inh = qHTS for Inhibitors of Polymerase Eta. recombinant Pol eta, fluorescent DNA replication assay. Potency, µM (titrated, usually from 114 µM), without a hit: top-dose activity change, negative = inhibition, actives largely listed as inhibitors. 390,000 compounds, 1.2% hits. AID 588591, 2011. DNA polymerase eta (Homo sapiens), Q9Y253; note: % is set by controls: 0 for no effect and ±100 for the full control effect
#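 Pol eta (10 nM) was preincubated with compounds for 15 min at room temperature, after which fluorescent replication substrate (50 nM final) was added to start the reaction. Fluorescence was read kinetically at 0 and 10 min.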
# Pol kappa inh = qHTS for Inhibitors of Polymerase Kappa. purified Pol kappa, fluorescent DNA synthesis assay, 10 min. AID 588579, 2011. Potency, µM (titrated, usually from 107 µM), without a hit: top-dose activity, negative = inhibition, usual class: inhibitors. 400,000 compounds, 0.53% hits. DNA polymerase kappa (Homo sapiens), Q9UBT6; note: % is set by controls: 0 for no effect and ±100 for the full control effect
#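 First, compounds were pin-transferred onto 10 nM Pol kappa. After 15 min at room temperature, substrate was added to 50 nM final. Fluorescence was then measured kinetically at 0 and 10 min.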
# Pol beta inh = qHTS Assay for Inhibitors of DNA Polymerase Beta. P06746. Pol beta primer extension/strand displacement, fluorescence kinetic. Potency, µM (series often up to 114 µM), inactives show top-dose activity change, negative = inhibition, actives largely listed as inhibitors. 340,000 compounds, 1.3% hits. AID 485314, 2010; note: % is set by controls: 0 for no effect and ±100 for the full control effect
#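 Human Pol beta at 10 nM; strand-displacement substrate 50 nM final. Compound exposure 15 min at room temperature before start, reaction 10 min at room temperature.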
# GLS inh = qHTS for Inhibitors of Glutaminase (GLS). AID 624170, 2012. GLS enzymatic activity, qHTS titration. Glutaminase kidney isoform, mitochondrial (Homo sapiens), O94925. 410,000 compounds, 0.21% hits. Potency, µM (highest dose often 45.5 µM), without a hit: at the highest dose activity change, negative = inhibition, actives largely listed as inhibitors; note: % is set by controls: 0 for no effect and ±100 for the full control effect
# Target sequence (O94925 whole entry, looked up, canonical isoform): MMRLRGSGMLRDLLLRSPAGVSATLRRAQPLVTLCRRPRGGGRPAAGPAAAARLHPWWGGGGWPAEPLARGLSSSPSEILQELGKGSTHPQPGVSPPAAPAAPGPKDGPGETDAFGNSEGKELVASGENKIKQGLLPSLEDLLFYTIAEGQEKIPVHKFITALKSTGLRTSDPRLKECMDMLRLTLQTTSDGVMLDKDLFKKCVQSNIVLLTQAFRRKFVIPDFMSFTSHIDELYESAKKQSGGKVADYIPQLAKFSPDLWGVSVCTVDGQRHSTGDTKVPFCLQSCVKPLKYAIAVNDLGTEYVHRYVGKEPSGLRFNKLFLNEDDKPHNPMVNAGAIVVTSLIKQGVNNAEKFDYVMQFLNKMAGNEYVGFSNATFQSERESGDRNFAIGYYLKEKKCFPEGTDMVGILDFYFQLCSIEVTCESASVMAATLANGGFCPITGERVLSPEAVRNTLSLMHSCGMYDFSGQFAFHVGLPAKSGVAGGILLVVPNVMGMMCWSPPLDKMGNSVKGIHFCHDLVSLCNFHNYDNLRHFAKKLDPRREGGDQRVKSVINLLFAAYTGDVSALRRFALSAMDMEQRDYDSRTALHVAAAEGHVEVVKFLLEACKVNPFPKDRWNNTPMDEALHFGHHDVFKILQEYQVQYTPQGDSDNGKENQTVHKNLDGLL
#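 Two-point fluorescence kinetic (t0, 30 min RT) for hKGA; glutamate detected via glutamate oxidase–HRP–Amplex Red. Substrate: 1 mM L-glutamine solution; buffer 45 mM KH2PO4, pH 8.2.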
# GCN5L2 inh = qHTS Assay for Inhibitors of GCN5L2 | Potency, µM (doses to about 58.9 µM), for the others: at the highest dose activity change, negative = inhibition, usual class: inhibitors | 390,000 compounds, 0.21% hits | AID 504327, 2011 | GCN5L2 HAT assay, ThioGlo1 CoA-SH fluorescence; note: % is set by controls: 0 for no effect and ±100 for the full control effect
#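 Titration-based screen in which CoA formation is detected via maleimide probe ThioGlo1 (50uM) turning fluorescent on thiol reaction; substrates H3(1-25) 75uM and acetyl-CoA 70uM, GCN5L2 20nM, 20 min incubation at room temperature.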
# POLI inh = qHTS for Inhibitors of Polymerase Iota | 390,000 compounds, 1% hits | DNA polymerase iota (Homo sapiens), Q9UNA4 | Potency, µM (doses to about 115 µM), inactives show at the top dose activity, negative = inhibition, most hits filed as inhibitors | AID 588590, 2011 | Pol iota fluorescent replication assay, 10 min
#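 Fluorescent replication assay read twice, at 0 min and 10 min after adding 50 nM (final) substrate. Enzyme (10 nM) and compounds were first incubated 15 min at room temperature; enzyme-free buffer wells were negative controls.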
# * hit, by the source's call; u = inconclusive; x = no result shown; ! = not confirmed by another sample; [ ] = dose if it differs, or a comment. Compounds with a hit are over-represented: about 2.4% of the library has one in this group of screens. Calls come from the whole dose curve; as a rule, active = well fitted inhibition curve with a large enough effect; inconclusive = small, poorly fitted or top-dose-only effect, or another doubt; inactive = no such curve, though single readings can be large or run the other way. Potency is the fitted concentration of half-maximal effect.
SMILES,Pol eta inh,Pol kappa inh,Pol beta inh,GLS inh,GCN5L2 inh,POLI inh
COc1ccc(N2CCN(C(=O)c3ccc(NC(=O)C4=CSCCO4)cc3)CC2)cc1,-6%,-23%,-7%,24%,-8%,35µM*
CN(C)Cc1cc(O)c(CN(C)C)cc1O,79µM*,16µM*,10µM*,14µM*,-9%,7.1µM*
Cc1nc(C)c(-c2ccc(SCC(=O)Nc3cccc(F)c3)nn2)s1,-9%,-6%,-9%,1%,-2%,-11%
C/C(=N\NC(=O)c1cc2ccccc2cc1O)c1ccc(C)o1,-4%,-23%,79µM*,-22%,-22%,u
COc1ccc(NC(=O)CSc2nc(SC)ns2)cc1,-10%,1%,89µM*,1%,-5%,7%
COc1ccc(OC)c(Nc2ncnc3c2nc2n3CCCC2)c1,-11%,3%,13%,10%,-9%,25%
Cc1ccc(-c2csc3ncnc(Nc4ccc(C(=O)O)cc4)c23)cc1,79µM*!,-10%,u,u,-29%,-4%
Fc1ccccc1-c1nnc2n1N=C(c1ccc(OC(F)F)c(OCC3CC3)c1)CS2,5%,-7%,x,-3%,0%,19%
O=C(OC1Cc2c(O)cc(O)cc2OC1c1cc(O)c(O)c(O)c1-c1c(C2Oc3cc(O)cc(O)c3CC2O)cc(O)c(O)c1O)c1cc(O)c(O)c(O)c1 (stereo unspecified),x,0.79µM*,x,x,16µM*,x
C/C(=N/NC(=O)c1cc2ccccc2cc1O)c1ccco1,-14%,u,63µM*,-1%,u,45µM*
CC/C=C(/C(=O)N[C@@H]1C(=O)N2C(C(=O)OCOC(=O)C(C)(C)C)=C(COC(N)=O)CS[C@H]12)c1csc(N)n1,x,x,x,-16%,x,x
CCCS(=O)(=O)c1ncc(Cl)c(C(=O)Nc2sc3c(c2C(=O)NCC)CCCC3)n1,x,1%,x,x,x,10%
N#Cc1c(Cl)nc(N/N=C/c2ccccc2)c(Cl)c1Cl,-14%,-5%,20µM*,2%,-5%,3%
CCNc1ccc(Br)cc(C(=O)/C=C/c2ccc3c(c2)OCO3)c1=O,11µM*,u,20µM*,-7%,-4%,4µM*
CC(C)Cn1c(=O)c2sccc2n2c(CCCC(=O)NC3CCCCC3)nnc12,-15%,4%,9%,-8%,-5%,19%
Cc1c(C)c2cc(Cl)c(O)c(CN(C)C)c2oc1=O,-1%,-8%,6%,-8%,22µM*,0%
CC(C)NC(=O)C(=O)Nc1cc2c3c(c1)CCC(=O)N3CCC2,3%,-14%,40%,3%,-1%,6%
COC(=O)C(=O)Nc1cccc2cccnc12,x,-18%,x,x,x,6%
CN1CCN(c2ccnc(N(C)CCCCCCN)n2)CC1,x,-14%,x,x,x,1%
C=C1C(=O)O[C@@H]2C[C@@H](C)[C@@H]3C=CC(=O)[C@@]3(C)[C@@H](OC(C)=O)[C@H]12,45µM*,2%,-4%,-1%,1%,u
O=C(c1nc2ccc(Cl)cn2c1CN1CCC(CO)CC1)N1CCc2ccccc2C1,-18%,0%,7%,4%,-1%,28%
C#Cc1ccc([C@@H]2C=C(C(=O)NC3CC3)O[C@H](OCCCCO)C2)cc1,-19%,-9%,14%,-7%,-20%,-8%
CNS(=O)(=O)c1cccc(C(=O)OC2CCOC2=O)c1 (stereo unspecified),-13%,-5%,0%,5%,7%,115%
CCCCC(=O)OCC(=O)C1(O)Cc2c(O)c3c(c(O)c2C(OC2CC(NC(=O)C(F)(F)F)C(O)C(C)O2)C1)C(=O)c1c(OC)cccc1C3=O (stereo unspecified),-22%,u,x,17%,x,u
O=C(Nc1ccccc1C(F)(F)F)NC1(C(=O)N2CCOCC2)CCCCC1,u,50µM*,x,0%,x,14µM*
SMILES,Pol eta inh,Pol kappa inh,Pol beta inh,GLS inh,GCN5L2 inh,POLI inh
Cc1ccc(C)c(/C(O)=C2/C(=O)C(=O)N(CCN3CCOCC3)C2c2ccco2)c1 (stereo unspecified),22µM*,u,7.1µM*,-16%,-4%,u
COC(=O)c1cc(NC(=O)CC2SC(=Nc3ccccc3)N(CCc3c[nH]c4ccccc34)C2=O)cc(C(=O)OC)c1 (stereo unspecified),10%,-3%,6%,25µM*,-25%,u
O=C(Cc1cc(=O)oc2cc(O)ccc12)NC(Cc1ccc(Cl)cc1)C(=O)O (stereo unspecified),1%,-2%,46%,19%,28µM*,4%
C/C(=N\Nc1nc2ccccc2c(=O)n1O)c1ccco1,u,-23%,u,8%,-19%,18µM*
CNc1ccc(Br)cc(C(=O)/C=C/c2ccc(Cl)cc2Cl)c1=O,50µM*,-25%,32µM*,-8%,2%,u
CCn1c(CSc2nnc3ccccn23)nc2cc(C(=O)O)ccc21,u,-9%,u,-12%,-1%,-20%
CN(C)CCN1C(=O)c2cccc3cc([N+](=O)[O-])cc(c23)C1=O,u,u,x,4%,x,79µM*
CCC(C(=O)O)C1OC(C(C)C(O)C(C)C(=O)C(CC)C2OC3(C=CC(O)C4(CCC(C)(C5CCC(O)(CC)C(C)O5)O4)O3)C(C)CC2C)C(C)CC1C (stereo unspecified),x,-2%[19.4 µM],x,-1%,-9%,x
CCOc1ccc(C2NC(=O)c3c(COC)cc(C)nc3N2Cc2ccccc2)cc1OC (stereo unspecified),-13%,4%,9%,-17%,-7%,59%
CC(=O)Oc1cc2cccc(OC(C)=O)c(=O)c2c(OC(C)=O)c1OC(C)=O,10µM*,1µM*,0.18µM*,37%,0%,1µM*
COc1ccc(S(=O)(=O)NCc2ccc3c(c2)CCN3C(C)=O)cc1OC,1%,-5%[60.1 µM],-8%,1%,-9%,10%
N#Cc1c(SCC(=O)Nc2ccc(Cl)cc2Cl)sc2c(O)cc(=O)[nH]c12,25µM*,-41%,10%,1%,-14%,32µM*
C=CCn1c(SCC(=O)c2ccc(CNC(C)=O)o2)nc2ccccc2c1=O,u,u,u,1%,0%,16µM*
CCc1nc2scc(-c3cccs3)c2c(=O)o1,u,-13%,32µM*,13%,-7%,u
CCOc1ccc(CCNC(=O)c2nnc(Cc3ccc(Cl)cc3Cl)o2)cc1OCC,-24%,13%,-4%,1%,-2%,24%
O=C1C(=Cc2ccco2)C(=O)c2ccccc21,u,u,u,13%,-4%,u
Clc1cc(Cl)c(OCC#CI)cc1Cl,x,1%[19.4 µM],x,-26%,14µM*,x
CCC(C)Cn1c(/C=C/c2ccccc2)nc2ccccc21 (stereo unspecified),-10%,-8%,17%,-2%,-16%,-20%
Cc1cc(C(c2ccc(C)o2)c2ccc(C)o2)c(O)c([N+](=O)[O-])c1,-19%,-11%,6%,13%,-3%,u
Cc1ccc(C(=O)Nc2nnc(S(=O)(=O)N3CCN(c4ccc(F)cc4)CC3)s2)cc1,-14%,1%,9%,-3%,3%,-9%

# Compound activity from PubChem.
